Among all 340,000 compounds or so, about 2,800 (0.82%) were called active.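 Rule for the calls: active = B-score under library mean minus 4 SD, starting fluorescence ratio at most library mean plus 5 SD; inactive = the rest.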 The sample as a whole holds a higher share of actives than the screen did.

In this assay the target is Potassium channel subfamily K member 3 (Homo sapiens) (UniProt O14649). The assay can be described thus: blockers of TASK1 two-pore potassium channel – CHO cells, FluxOR thallium flux, B-score, primary screen (AID 602410).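 For B-score: more negative B-score means stronger inhibition of thallium flux through KCNK3.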 The conditions noted are these: CHO-KCNK3 thallium flux, FluxOR fluorescence, at 10 µM; hits give low values.
Potassium channel subfamily K member 3 (Homo sapiens), sequence (O14649 whole entry, looked up): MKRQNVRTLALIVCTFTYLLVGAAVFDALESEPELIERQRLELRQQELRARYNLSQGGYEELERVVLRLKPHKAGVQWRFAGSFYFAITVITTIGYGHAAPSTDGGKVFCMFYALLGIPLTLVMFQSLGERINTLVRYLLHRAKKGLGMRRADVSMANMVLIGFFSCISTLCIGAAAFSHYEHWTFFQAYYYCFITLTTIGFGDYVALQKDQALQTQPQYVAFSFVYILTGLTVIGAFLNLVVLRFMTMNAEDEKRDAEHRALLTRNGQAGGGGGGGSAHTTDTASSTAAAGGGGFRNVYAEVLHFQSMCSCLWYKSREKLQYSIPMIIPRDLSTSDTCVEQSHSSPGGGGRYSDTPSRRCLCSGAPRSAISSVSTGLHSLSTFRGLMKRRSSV
Turning to `CCN(CC)C(=O)CN(c1cccc(OC)c1)S(=O)(=O)c1ccc(C)cc1`, the B-score result is “inactive”. Regarding `CCCCNC(=O)C1(O)c2ccccc2NC(=O)N1c1ccc(Cl)cc1` (configuration not stated), the B-score result is “inactive”.

Turning to `Cc1ccc2nc(N3C(=O)C(O)=C(C(=O)c4ccco4)C3c3cccc(O)c3)sc2c1` (configuration not stated), the B-score result is “inactive”. Next, `NS(=O)(=O)c1ccc(CCNC(=O)COC(=O)COc2cccc(C(F)(F)F)c2)cc1`: “inactive”; `CCc1ccc(C(CNc2nc(C(F)(F)F)nc3ccccc23)N(C)C)cc1` (configuration not stated): “inactive”. Next, `C#CC(C)(C)NC(=O)c1cnc(-c2ccccc2)nc1-c1ccccc1`: “inactive”; `O=C(NCCc1ccccn1)c1nc(Cn2cc([N+](=O)[O-])cn2)no1`: “inactive”; `O=C(CC1NCCNC1=O)Nc1cc(Cl)cc(Cl)c1` (configuration not stated): “inactive”. `CCOc1ccc(CN(Cc2ccco2)C(c2cccs2)c2nnnn2C(C)(C)C)cc1` (configuration not stated): the B-score was -10.5 (active). In the case of `Cn1nc(-c2ccc(Cl)cc2)c2cc(C(=O)NCc3ccco3)sc21`, the B-score is -13.2 (active). Next, `O=C(CSc1nnc(-c2ccncc2)n1-c1ccc(Cl)cc1)Nc1ccc(C(=O)O)cc1`: “inactive”; `Cc1nc(=O)c(-c2ccccc2)c(C)n1-c1ccc(Br)cc1`: “inactive”; `COc1ccc(N2CCN(S(=O)(=O)c3ccc4c(c3)NC(=O)C(C)C(=O)N4)CC2)cc1` (configuration not stated): “inactive”.

Take `COc1cccc(C(O)c2nc3ccccc3n2C)c1` (configuration not stated): the B-score result was “inactive”. As to `O=C(NCCc1csc(-c2ccccc2)n1)c1ccccc1F`, the B-score result was “inactive”.

Regarding `FC(F)(F)c1cccc(NC(=S)Nc2cccc(Cl)c2)c1`, the B-score was -10.9 (active).

On to `Cc1cccc(NC(=O)c2ccc(S(=O)(=O)N(C)c3ccccc3)cc2)n1`, for which the B-score entry was “inactive”. With `CC(=O)N1CC[n+]2c(-c3ccc([N+](=O)[O-])cc3)csc21`, the B-score result was “inactive”.

As for `CC(Nc1nc(N2CCCC2)nc2ccccc12)c1ccccc1` (configuration not stated), the B-score result is “inactive”.

In the case of `Cc1nc2nc[nH]n2c(=O)c1NC(=O)c1cccc(OCC(C)C)c1`, the B-score entry is “inactive”. Next, `COc1c(N2CCN(C(=S)Nc3ccccc3F)C(C)C2)c(F)cc2c(=O)c(C(=O)O)cn(C3CC3)c12` (configuration not stated): “inactive”; `COc1ccc2c(c1)c(=Cc1ccc(N(C)C)cc1)c1cc(-c3ccccc3)[n+](C)n12`: -15.6 (active); `C=C1CCC(N(O)c2cc(C)on2)C(=C)CCC2C1CC2(C)C` (configuration not stated): “inactive”. Next, `COC(=O)CN1C(=O)[C@H]2[C@@H](/C=C/c3ccccc3)N3C(=O)CN(CC4CC4)C(=O)[C@@]3(Cc3ccccc3)[C@H]2C1=O`: “inactive”. For the molecule `CN1CCN(CCCNC(=O)c2ccc(/C=C3\Oc4ccccc4N(Cc4ccc(Cl)cc4)C3=O)cc2)CC1`, the B-score entry is “inactive”. Next, `CC1CCCCC12NC(=O)N(CC(=O)OCc1c(F)cccc1Cl)C2=O` (configuration not stated): “inactive”; `CCOc1ccc(-c2nc(N)ncc2-c2ccccc2OC)c(O)c1`: “inactive”.

`C/C(=N/NC(=O)c1ccn(C)n1)c1ccncc1`: the B-score entry was “inactive”. As for `Cc1nc(N2CCOCC2)c2c(C)c(C(=O)Nc3ccc(C(F)(F)F)cc3)sc2n1`, the B-score is -8.85 (active). The value for `COc1cccc(COC(=O)C2CCN(S(=O)(=O)c3ccc(Cl)cc3)CC2)c1OC` was “inactive”; that for `C=CCOc1cccc(C2C(C(=O)c3ccc(C)o3)=C(O)C(=O)N2c2nnc(C)s2)c1` (configuration not stated) was “inactive”. The value for `Cc1ccc(NC(=O)COC(=O)C2CC2)cc1S(=O)(=O)N1CCOCC1` was “inactive”; that for `O=C(c1c(F)cccc1Cl)N1CCN(c2ccccn2)CC1` was “inactive”; that for `CSc1cccc(NC(=S)N(C(C)C)C(C)c2ccccn2)c1` (configuration not stated) was -10.1 (active). The value for `O=C(C(c1ccccc1)c1ccccc1)N1CCN(CC(O)COc2ccccc2)CC1` (configuration not stated) was “inactive”.

With `Cc1ccccc1NC(=O)CSc1nc2ccc(Nc3nc(N4CCOCC4)nc(N4CCOCC4)n3)cc2s1`, the B-score result was “inactive”. The value for `O=C(CN(CC1CCCO1)C(=O)CNS(=O)(=O)c1ccc(Cl)cc1)NCc1ccccc1` (configuration not stated) was “inactive”; that for `CN(CCC(=O)Nc1cc(S(=O)(=O)N(C)C)ccc1Cl)CC(=O)Nc1ccc(F)cc1` was -16.6 (active). Regarding `Cc1ccccc1NC(=S)NNC(=O)c1cccc(Br)c1`, the B-score result is “inactive”. Next, `O=C1OC(Oc2ccc(Br)cc2)(c2ccccc2)c2ccccc21` (configuration not stated): -10.1 (active); `CCOC(=O)c1sc(-c2cccc([N+](=O)[O-])c2)cc1N`: “inactive”. Next, `Nc1nnc(SCC(=O)NCC(=O)Nc2ccc(F)c(F)c2F)s1`: “inactive”; `COC(=O)c1cc(C)sc1NC(=O)CC1Nc2ccccc2NC1=O` (configuration not stated): “inactive”. Turning to `CCCc1cc(=O)[nH]c(SCC(=O)N2CCN(S(=O)(=O)c3ccc(C)cc3C)CC2)n1`, the B-score result was “inactive”. The value for `CC(C)Oc1ccc(C2NC(=O)NC2=O)cc1` (configuration not stated) was “inactive”; that for `C#CCOCCOCCOCCNc1nc(N2CCN(C(=O)C(Cc3ccc(O)cc3)n3cc(C(N)CC(C)C)nn3)CC2)nc(N2CCN(C(=O)C(Cc3ccc(O)cc3)n3cc(C(N)C(C)CC)nn3)CC2)n1` (configuration not stated) was “inactive”. The value for `O=C(CSc1nc(Nc2ccccc2)nc(N2CCOCC2)n1)Nc1cc(Cl)ccc1O` was -11.6 (active); that for `Cc1cc(Br)ccc1NC(=O)c1cnc(N2CCN(c3ccccn3)CC2)c2ccccc12` was “inactive”. The value for `CC(C)C(=O)N1CCN(CCN=CC2=C(O)CC(c3ccco3)CC2=O)CC1` (configuration not stated) was “inactive”; that for `Cc1cc(OC(=O)c2c(Cl)cccc2Cl)nc(C)n1` was “inactive”; that for `O=C(CNC(=O)c1ccc(Br)o1)Nc1ccccc1` was “inactive”. Regarding `Fc1cccc2ncnc(OCc3ccccc3)c12`, the B-score result was “inactive”. Consider `CCOc1ccc(N(CC(=O)OC)S(=O)(=O)c2c(C)noc2C)cc1`, for which the B-score result was “inactive”. For the molecule `CNc1ccc([N+](=O)[O-])cc1C(=O)O`, the B-score entry is “inactive”. Next, `N[C@@H](Cc1ccccc1)C(=O)N1CCC(C(=O)NCC(=O)Nc2ccc(F)cc2)CC1`: “inactive”; `COc1ccccc1OCc1nnc(SCC(N)=O)n1-c1ccccc1`: “inactive”.

Take `O=C(Nc1ccc(Cl)cn1)c1ccc2c(c1)OCCO2`: the B-score result was “inactive”. As for `N#Cc1cccc(NC(=O)COC(=O)c2ccccc2C(=O)c2ccc(Cl)c([N+](=O)[O-])c2)c1`, the B-score was -11.8 (active).

Turning to `O=C(CC1NCCc2ccccc21)Nc1cccc(Cl)c1` (configuration not stated), the B-score was -8.87 (active). The value for `CC(C)[C@H](NC(=O)Nc1ccc(S(N)(=O)=O)cc1)C(=O)O` was “inactive”.

On to `COc1ccc(CNCCCn2cnc3c(OCc4ccccc4)ncnc32)cc1`, for which the B-score entry was “inactive”.

For `O=C(Nc1ccccc1C(=O)N1CCCCC1)c1ccco1`, the B-score result was “inactive”. Consider `COc1ccc(CN(C)C(=O)c2cc(-c3ccc(C)cc3C)nc3ccccc23)c(OC)c1OC`, for which the B-score was -12.7 (active). Take `CCOC(=O)C1CCN(C(=O)C2CCN(S(=O)(=O)CC)CC2)CC1`: the B-score entry was “inactive”.

For `COc1cc(NC(=O)c2ccccc2NS(=O)(=O)c2ccc(Cl)s2)cc(OC)c1`, the B-score was -9.84 (active). The value for `CCOc1ccccc1NC(=O)c1cc(S(=O)(=O)N2CCC3(CC2)OCCO3)ccc1F` was “inactive”; that for `O=S(=O)(c1cccc(-c2cn3ccccc3n2)c1)N1CCCC1` was “inactive”. The value for `COc1ccccc1N(CCOc1ccccc1)S(=O)(=O)c1ccccc1` was -10 (active); that for `CCOCc1c(C(=O)N2CCN(Cc3ccc(Br)s3)CC2)oc2ccccc12` was “inactive”.

Take `COc1cccc(-c2nn(C)c3sc(C(=O)N4CCN(c5ccccc5)CC4)cc23)c1`: the B-score result was “inactive”. On to `CSc1nnc2c(n1)OC(c1ccsc1)N(C(C)=O)c1ccccc1-2` (configuration not stated), for which the B-score was -9.55 (active).

Regarding `Cc1cccc(N(Cc2ccccc2)C(=O)c2cc(S(=O)(=O)N3CCOCC3)ccc2F)c1`, the B-score entry was “inactive”. Regarding `CC(=O)Nc1ccc(S(=O)(=O)NCCC(=O)N2CCN(c3ccccc3Cl)CC2)cc1`, the B-score result was “inactive”.

For `COC(=O)COc1ccc2c(c1C)O/C(=C\c1ccco1)C2=O`, the B-score result is “inactive”. On to `CCOc1ccc(S(=O)(=O)N2CCC(C(=O)OCc3ccc(OC)cc3)CC2)cc1`, for which the B-score result is “inactive”. The value for `CCCCc1ccc(NC(=O)NCc2cccnc2)cc1` was “inactive”; that for `COc1ccc(OC)c(C(c2nnnn2C(C)(C)C)N2CCc3ccccc3C2)c1` (configuration not stated) was “inactive”.

`CCOc1ccc(S(=O)(=O)N(CC(=O)NCC(F)(F)F)Cc2ccco2)cc1`: the B-score entry is “inactive”. Next, `Cc1ccc(NC(=O)COc2ccc(-n3ccnc3)cc2)cc1Cl`: “inactive”. In the case of `Cc1cccc(N(C(=O)Cc2cccs2)C(C(=O)NC2CCCC2)c2ccsc2)c1` (configuration not stated), the B-score entry was “inactive”. As to `O=C(Oc1ccccc1C(=S)N1CCCCC1)c1cc([N+](=O)[O-])cc([N+](=O)[O-])c1`, the B-score result was “inactive”. Next, `CCCCCCC(O)(CCN1CCCCC1)c1ccccc1` (configuration not stated): “inactive”.

For `O=C(CSc1nnc2n1CCCN2)c1ccccc1`, the B-score entry was “inactive”.

On to `O=C(Nc1ccccc1N1CCOCC1)c1ccncc1`, for which the B-score result is “inactive”. As to `Cc1nc(NC(CC(C)C)C(=O)O)c2nc(C)oc2n1` (configuration not stated), the B-score result was “inactive”. Regarding `COC(=O)CCC(=O)N1CCCC(CO)(Cc2ccccc2)C1` (configuration not stated), the B-score entry is “inactive”. The value for `O=C(CNCCC1=CCCCC1)Nc1ccccc1N1CCCCCC1` was -12.6 (active); that for `Cc1c(NC(=O)CCC2CCCCC2)cc(C(=O)N2CCOCC2)cc1[N+](=O)[O-]` was “inactive”. Next, `CC(C)c1cc(C(=O)N/N=C/c2ccoc2)c(O)c(C(C)C)c1`: -10.5 (active); `CC(C)(C)n1nnnc1C(c1cccs1)N(Cc1cccnc1)CC1CCCO1` (configuration not stated): “inactive”; `CCCNC(=O)c1ccc(N2CCC3(CC2)CC(c2cccc(Br)c2)=NO3)c(NC(=O)c2ccco2)c1`: “inactive”. The value for `COc1cc(NC(=O)COC(=O)c2cnc(C)cn2)c(C)cc1[N+](=O)[O-]` was “inactive”.

For the molecule `CCN1CCN(CCNC(=O)c2ccc(/C=C3/Sc4ccccc4N(Cc4cccc(C)c4)C3=O)cc2)CC1`, the B-score was -11.5 (active).

As to `CC(C)Nc1nnc(SCC(=O)/C=C2\N(C)c3ccccc3C2(C)C)s1`, the B-score result is “inactive”.

Turning to `Clc1ccc(-c2cc(C3CCNCC3)[nH]n2)c(Cl)c1`, the B-score entry is “inactive”. The value for `CCCC(=O)Nc1ccc(Cl)c(NC(=O)c2ccc(Br)o2)c1` was -9.33 (active). Next, `Cc1ccc(C(CNC(=O)Nc2ccccc2)N2CCN(C)CC2)cc1` (configuration not stated): “inactive”; `CC1(c2ccccc2)NC(=O)N(CC(=O)Nc2cc(Cl)ccc2N2CCOCC2)C1=O` (configuration not stated): “inactive”; `Cc1ccc(NC(=S)N2CCCC(c3ccccc3)=N2)cc1`: -8.89 (active). Next, `CC(=O)c1c(Nc2ccccc2)sc(C(=O)c2ccccc2)c1C`: “inactive”; `CCC(C(=O)NCCC(C)C)N(Cc1ccccc1Cl)C(=O)c1snc(C(N)=O)c1N` (configuration not stated): “inactive”; `CCOc1ccc(OCCSc2nc3ccccc3n2CC(=O)O)cc1`: “inactive”.
